The structures appear in SMILES notation. ± gives the standard deviation of the averaged measurements.

In one assay the test system is Serratia marcescens K904 PosmB-luxCDABE reporter (pMQ747). In words: PosmB-lux reporter fold induction (RLU/OD600 relative to no-compound control), highest over Biolog concentrations; higher = stronger reporter activation. The settings on record: ΔrcsB mutant CMS5177; 4 h. As to the method:
(§1)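 Serratia marcescens K904 (wild type) or its isogenic ΔrcsB mutant, carrying the Rcs-dependent PosmB-luxCDABE reporter plasmid pMQ747, was grown in LB at OD600 0.1 in Biolog Phenotype MicroArray plates PM11-20 for 4 h at 30-32°C. Each compound is present at 3-4 proprietary concentrations (not stated); per the Fig. S1 legend the value given is the highest fold over those wells. Three independent trials.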
Turning to `CN(C)[C@@H]1C(O)=C(C(=O)NCN2CCCC2)C(=O)[C@@]2(O)C(O)=C3C(=O)c4c(O)cccc4[C@@](C)(O)[C@H]3C[C@@H]12` [Rolitetracycline] (Biolog plate: PM13, well positions: D9-12), the “PosmB-lux reporter fold induction” value is 1.73 ± 0.11.

For the compound `Nc1c2ccccc2nc2ccccc12` [9-Aminoacridine] (Biolog plate: PM14, well positions: B1-4), the “PosmB-lux reporter fold induction” value came out at 1.19 ± 0.19.

Take `CCn1cc(C(=O)O)c(=O)c2cnc(N3CCNCC3)nc21` [pipemidic acid] (Biolog plate: PM18, well positions: B5-8): the “PosmB-lux reporter fold induction” value is 1.91 ± 0.5.

`c1cnc2c(c1)ccc1cccnc12` [1,10-Phenanthroline] (Biolog plate: PM15, well positions: C9-12): the “PosmB-lux reporter fold induction” value was determined as 1.32 ± 0.23.

Another assay shares this test system. In words: PosmB-lux reporter fold induction (RLU/OD600 relative to no-compound control), highest over Biolog concentrations; higher = stronger Rcs reporter activation. As to conditions: wild type K904; 4 h. As to the method: as §1
For the compound `CO[C@@]1(NC(=O)C(C(=O)O)c2ccc(O)cc2)C(=O)N2C(C(=O)O)=C(CSc3nnnn3C)CO[C@@H]21` (some centres not stated) [Moxalactam] (Biolog plate: PM13, well positions: H5-8), the “PosmB-lux reporter fold induction” value came to 1.69 ± 0.24.

For the compound `CN(C)[C@@H]1C(O)=C(C(=O)NCN2CCCC2)C(=O)[C@@]2(O)C(O)=C3C(=O)c4c(O)cccc4[C@@](C)(O)[C@H]3C[C@@H]12` [Rolitetracycline] (Biolog plate: PM13, well positions: D9-12), the “PosmB-lux reporter fold induction” value was 1.49 ± 0.23.

On to `Nc1ccn(C2OC(CO)C(O)C2O)c(=O)n1` [Cytosine-1-beta-D-arabino-furanoside] (Biolog plate: PM13, well positions: E1-4), for which the “PosmB-lux reporter fold induction” value amounted to 1.5 ± 0.15.

Consider `Nc1c2ccccc2nc2ccccc12` [9-Aminoacridine] (Biolog plate: PM14, well positions: B1-4), for which the “PosmB-lux reporter fold induction” value turned out to be 1.7 ± 0.1.

Take `CCn1nc(C(=O)O)c(=O)c2cc3c(cc21)OCO3` [cinoxacin] (Biolog plate: PM16, well positions: D9-12): the “PosmB-lux reporter fold induction” value worked out at 2.46 ± 0.85.

Regarding `O=C1C=C(O)C(=O)c2ccccc21` [lawsone] (Biolog plate: PM19, well positions: E9-12), the “PosmB-lux reporter fold induction” value came to 1.63 ± 0.34.

Consider `CN(C)C(=O)/N=N/C(=O)N(C)C` [diamide] (Biolog plate: PM16, well positions: D5-8), for which the “PosmB-lux reporter fold induction” value worked out at 1.26 ± 0.35.

For the compound `NCC(=O)O` [Glycine] (Biolog plate: PM13, well positions: F5-8), the “PosmB-lux reporter fold induction” value turned out to be 1.52 ± 0.2.

As for `CO[C@@H]1[C@@H](OC(N)=O)[C@@H](O)[C@H](Oc2ccc3c(O)c(NC(=O)c4ccc(O)c(CC=C(C)C)c4)c(=O)oc3c2C)OC1(C)C` [Novobiocin] (Biolog plate: PM12, well positions: D9-12), the “PosmB-lux reporter fold induction” value was 4.98 ± 0.98.

Turning to `O=P(O)(O)OP(=O)(O)O` [sodium pyrophosphate decahydrate] (Biolog plate: PM18, well positions: A5-8), the “PosmB-lux reporter fold induction” value was 1.27 ± 0.59.

On to `OC(CCN1CCCCC1)(c1ccccc1)c1ccccc1` [pridinol] (Biolog plate: PM20, well positions: F9-12), for which the “PosmB-lux reporter fold induction” value is 2.86 ± 0.61.

For the compound `COc1ccc(C[C@H](N)C(=O)N[C@H]2[C@@H](O)[C@H](n3cnc4c(N(C)C)ncnc43)O[C@@H]2CO)cc1` [Puromycin] (Biolog plate: PM15, well positions: F9-12), the “PosmB-lux reporter fold induction” value is 1.9 ± 0.2.

With `Cc1nnc(SCC2=C(C(=O)O)N3C(=O)[C@@H](NC(=O)Cn4cnnn4)[C@H]3SC2)s1` [Cefazolin] (Biolog plate: PM11, well positions: E1-4), the “PosmB-lux reporter fold induction” value came to 1.18 ± 0.073.

With `CCn1cc(C(=O)O)c(=O)c2cnc(N3CCNCC3)nc21` [pipemidic acid] (Biolog plate: PM18, well positions: B5-8), the “PosmB-lux reporter fold induction” value amounted to 1.46 ± 0.24.

For the compound `CN[C@@H]1[C@@H](O)[C@@H](O[C@@H]2[C@@H](O)[C@H](O[C@H]3OC(CN)=CC[C@H]3N)[C@@H](N)C[C@H]2N)OC[C@]1(C)O` [Sisomicin] (Biolog plate: PM12, well positions: D1-4), the “PosmB-lux reporter fold induction” value came to 1.55 ± 0.14.

On to `O=C(O)/C=C/c1ccccc1` [cinnamic acid] (Biolog plate: PM19, well positions: C9-12), for which the “PosmB-lux reporter fold induction” value worked out at 9.92 ± 5.1.

Turning to `O=[N+]([O-])c1ccc(-[n+]2nc(-c3ccccc3)nn2-c2ccc(I)cc2)cc1` [iodonitro tetrazolium violet] (Biolog plate: PM19, well positions: D5-8), the “PosmB-lux reporter fold induction” value amounted to 0.511 ± 0.27.

On to `C/C=C/C=C/C(=O)O` [sorbic acid] (Biolog plate: PM16, well positions: H9-12), for which the “PosmB-lux reporter fold induction” value was determined as 2.12 ± 0.59.

(Values after the supplement of paper PMC9942566.)
